aSyn 5UTR act: Activators via SNCA 5'UTR binding, MLPCN. AID 1814. alpha-synuclein 5'UTR reporter, activators screen. 300,000 tested, 7.1% active. activity score, % (tested at 7.5 µM), hits read low; in the data active means activity score below about -60%
Each line names hits and unclear results; the compound was inactive in the other large screens. Only a sample is shown.

O=[N+]([O-])c1cccc(/C([O-])=C(/C(=S)Nc2ccccc2)[n+]2ccccc2)c1	aSyn 5UTR act -105
O=[N+]([O-])/C(C(Cl)=C(Cl)Cl)=C(\Sc1ccccc1)N1CCCCC1	aSyn 5UTR act -116
CCN(CC)c1ccc2cc(-c3nc4ccccc4n3C)c(=O)oc2c1	aSyn 5UTR act -226
CCc1c(C)[nH]c(C(=O)OCc2ccccc2)c1C	aSyn 5UTR act -75
Cc1ccc(Nc2cc(C)nc(-c3ccccc3O)n2)cc1	aSyn 5UTR act -116
COc1ccccc1N1CCN(C(=O)CSc2ncccc2-c2nc3ccccc3[nH]2)CC1	aSyn 5UTR act -68
COc1ccc(/C=N/Nc2ccccn2)c(OC)c1OC	aSyn 5UTR act -92
CCn1c(C)c(/C=N/Nc2nc3ccccc3s2)c2ccccc21	aSyn 5UTR act -170
CCOC(=O)c1sc2nccc(N(C)C)c2c1N=CNOCc1ccccc1	aSyn 5UTR act -92
CC(C)C(C(=O)Nc1nccs1)c1ccc(Cl)cc1 (stereo not drawn)	none
Cc1ccc(/C=C/C(=O)Nc2ccc(N(C)C)cc2)o1	aSyn 5UTR act -193.3
COc1ccc(NC(=O)c2cc3cccc(OC)c3oc2=Nc2ccc(C(=O)O)cc2)cc1OC	aSyn 5UTR act -116
CCCCOc1ccc(-c2nnn(CC(=O)NCc3ccco3)n2)cc1	aSyn 5UTR act -165
CCOC(=O)c1nn(-c2ccc(C)c(C)c2)cc1O	aSyn 5UTR act -141
c1csc(C2Nc3ccccc3-c3nc4ccccc4n32)c1 (stereo not drawn)	aSyn 5UTR act -82.6
Cc1ccc(N=Cc2c(O)[nH]c3ccccc23)c([N+](=O)[O-])c1	aSyn 5UTR act -169
COc1ccc(Cn2c(-c3ccco3)nc3oc4cc(OC)ccc4c(=O)c3c2=O)cc1	aSyn 5UTR act -91.6
COc1cccc(C2Nc3ccccc3C(=O)N2Cc2ccccc2)c1 (stereo not drawn)	none
CC(=O)Oc1ccc(-c2cc3ccccc3oc2=O)cc1	aSyn 5UTR act -135
Cc1cc(/C=C2\SC(=S)NC2=O)c(C)n1-c1cccc(O)c1	aSyn 5UTR act -110.7
CCOc1ccc(-c2cc(CCCC(=O)Nc3cccc(OC)c3)no2)cc1	none
Cc1ccc(NC(=O)c2ccc(OC(=O)COc3cccc(Cl)c3)cc2)cc1	aSyn 5UTR act -130
COc1cccc(Cn2c(NCc3cccnc3)nc3c2c(=O)n(C)c(=O)n3C)c1	none
CCOC(=O)CNc1c(-c2ccc(OC)cc2)nc2ccc(Cl)cn12	aSyn 5UTR act -127
Cc1cc(NCCCN)nc(-c2ccccc2O)n1	aSyn 5UTR act -69
C/C(=N\NC(=O)c1ccccn1)C12CC3CC(CC(C3)C1)C2	aSyn 5UTR act -131
Cc1c(C)c2ccc(OCC(=O)Nc3ccccn3)c(C)c2oc1=O	none
O=C(CCl)NN1C(=O)NC(c2ccccc2)(c2ccccc2)C1=O	aSyn 5UTR act -86
COc1ccc(CNc2nc(-c3ccccc3)nn2C(=O)c2ccc([N+](=O)[O-])cc2)cc1	aSyn 5UTR act -120.0
CCSc1nnc2c(n1)[nH]c1c(C)cccc12	aSyn 5UTR act -208
COc1ccc(-c2cc(C(=O)NCC3CCCO3)c3cc(C)ccc3n2)cc1 (stereo not drawn)	aSyn 5UTR act -67
CCOC(=O)N1CCN(C(=O)c2nc3ccccc3s2)CC1	aSyn 5UTR act -92.7
O=C(c1cccs1)N1CCN(c2nc3c(F)cc(F)cc3s2)CC1	aSyn 5UTR act -78
Oc1csc(Cc2nc(-c3ccc(-c4ccccc4)cc3)cs2)n1	aSyn 5UTR act -112
Cc1noc(C)c1COc1ccc(CC(=O)NCc2ccccc2)cc1	none
CCOC(=O)c1c(C)oc2c1cc(O)c1ccccc12	aSyn 5UTR act -104.2
Cc1ccc(Nc2cc(C)nc(-c3ccccc3)n2)cc1	aSyn 5UTR act -124
CCCCNC(=O)Cn1nc([N+](=O)[O-])c([N+](=O)[O-])c1C	aSyn 5UTR act -138.3
Cc1ccccc1NCc1nc2ccccc2n1C	aSyn 5UTR act -126
O=[N+]([O-])c1nn(-c2ccc3c(c2)OCCO3)n(O)c1=NC1CCCCCC1	aSyn 5UTR act -91
COc1cccc(N=c2oc3ccccc3cc2-c2nc3ccccc3[nH]2)c1	aSyn 5UTR act -80
CC(=O)Nc1ccc(-c2csc(NCCc3ccccc3)n2)cc1	aSyn 5UTR act -141
COc1ccc2c(c1)sc(N)[n+]2Cc1cc(C)cc2cccnc12	none
Nc1c2c(nc3sc4c(c13)CCCC4)CCCCCC2	aSyn 5UTR act -82.1
O=[N+]([O-])c1cccnc1Oc1ccc(OCc2ccccc2)cc1	aSyn 5UTR act -78.7
CC(=O)c1ccc(NC(=O)c2cc3nc4c(c(C(F)(F)F)n3n2)CCCC4)cc1	aSyn 5UTR act -75
COc1ccc(/C=C2\CN(Cc3ccccc3)C/C(=C\c3ccc(OC)cc3OC)C2=O)c(OC)c1	aSyn 5UTR act -68
CC(C)NC(=S)NC(=O)/C=C/c1ccc(F)cc1	aSyn 5UTR act -64.2
CC1CCN(c2c([N+](=O)[O-])nn(-c3ccc4c(c3)OCCO4)[n+]2[O-])CC1	aSyn 5UTR act -97.5
N#Cc1cn(-c2ccccc2)nc1C(=O)c1ccccc1	aSyn 5UTR act -192
CC(C)(C)c1ccc(N=C2SCC(=O)N2Cc2cccs2)cc1	aSyn 5UTR act -71.6
COc1cc(/C=N/Nc2nc(N3CCCC3)nc(N3CCCC3)n2)ccc1OCc1ccccc1F	aSyn 5UTR act -72
C/C(=N\NC(=O)c1c(Cl)cnn1C)c1cccc(NC(=O)COc2ccccc2)c1	aSyn 5UTR act -88
O=C(CSc1ccc(-c2ccco2)nn1)c1ccccc1	aSyn 5UTR act -88
N=c1scc(-c2ccccc2)n1/N=C/c1ccco1	aSyn 5UTR act -220
Cc1ccc2c(Cl)c(C(=O)Nc3cc(C)on3)sc2c1	aSyn 5UTR act -121.7
O=C(N[C@@H](Cc1ccccc1)C(=O)NC1CCCCCC1)c1ccco1	aSyn 5UTR act -78
CS(=O)(=O)Nc1ccc(C(=O)NCCc2ccccc2)cc1	aSyn 5UTR act -124.8

Source: PubChem BioAssay (Broad Institute)
